In PubChem BioAssay (Tox21):
“And” between values parts separate entries of the source, which are not always exact repeats. Equal entries are not always repeated. Inconclusive results are not listed. Some structures have more than one record in an assay (separate samples or runs), and their calls can disagree. The source made the active and inactive calls. Calls come from the whole dose curve; as a rule, active = well fitted curve in the direction sought with a large enough effect in the repeat runs; inconclusive = weak or mixed curves; inactive = no such curve, though single readings can be large; an effect the other way counts as inactive or inconclusive.

How the values were obtained:
[1] = Human pregnane X receptor (PXR) small molecule agonists, qHTS cell viability counter screen (AID 1346977); note: nearly all actives have a fitted effect of over 50% in size
How it was run: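 Same-well viability read: CellTiter-Fluor added after 23 hr compound exposure, fluorescence measured 1 hr later. Cells were PXR-Luc HepG2 seeded at 2,000/well in 5% charcoal-stripped FBS medium, rested 5 hr before dosing at 37 C.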

[2] = Caspase-3/7 induction in HepG2 cells by small molecules, qHTS assay (AID 1346978); note: nearly all actives have a fitted effect of over 15% in size
How it was run: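 Caspase-3/7 induction was measured by Caspase-Glo 3/7 luminescence (30 min, room temperature) after a 17 hr compound exposure of wild-type HepG2 cells seeded at 2,000 per well and pre-incubated 5 hr.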

[3] = Caspase-3/7 induction in CHO-K1 cells by small molecules, qHTS cell viability counter screen (AID 1346979); note: nearly all actives have a fitted effect of over 35% in size
How it was run: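 Cytotoxicity counter screen: CellTiter-Fluor added to compound-treated wild-type CHO-K1 cells at 16 h (37C, 5% CO2), fluorescence measured 1 h later; same wells as caspase-3/7 measurement.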

[4] = Caspase-3/7 induction in CHO-K1 cells by small molecules, qHTS assay (AID 1346980); note: nearly all actives have a fitted effect of over 15% in size
How it was run: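 Luminescent Caspase-Glo 3/7 read (30min, room temperature) quantified apoptosis induction. Cells were wild-type CHO-K1, treated with compound for 17hr at 37 C and 5% CO2.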

[5] = Caspase-3/7 induction in HepG2 cells by small molecules, qHTS cell viability counter screen (AID 1346981); note: series mostly up to about 92 µM; nearly all actives have a fitted effect of over 30% in size
How it was run: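 The parent HepG2 line is plated at 2,000 cells per well and rested 5 hr before compound pinning from DMSO stocks. Following a 16-hr treatment at 37 C, a fluorogenic live-cell substrate (CellTiter-Fluor) reports viability after 1 hr.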

[6] = target: Nuclear receptor subfamily 1 group I member 2 (Homo sapiens) (UniProt O75469); test: Human pregnane X receptor (PXR) small molecule agonists, qHTS assay (AID 1346982); note: nearly all actives have a fitted effect of over 35% in size
Sequence of Nuclear receptor subfamily 1 group I member 2 (Homo sapiens) (O75469 whole entry, looked up): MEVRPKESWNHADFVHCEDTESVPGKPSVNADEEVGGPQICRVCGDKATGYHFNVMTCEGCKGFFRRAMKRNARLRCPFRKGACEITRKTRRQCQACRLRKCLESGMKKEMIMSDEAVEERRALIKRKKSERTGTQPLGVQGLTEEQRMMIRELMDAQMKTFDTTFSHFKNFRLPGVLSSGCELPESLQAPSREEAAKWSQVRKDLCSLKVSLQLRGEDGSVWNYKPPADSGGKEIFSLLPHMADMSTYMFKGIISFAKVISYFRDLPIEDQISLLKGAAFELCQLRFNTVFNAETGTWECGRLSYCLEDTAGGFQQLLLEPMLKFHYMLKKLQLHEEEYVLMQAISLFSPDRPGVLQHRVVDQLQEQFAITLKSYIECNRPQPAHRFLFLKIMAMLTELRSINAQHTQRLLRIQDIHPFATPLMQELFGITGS
How it was run: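 After plating in 5% charcoal-stripped FBS and a 5 hr rest, PXR-Luc HepG2 cells received compounds in DMSO. Following 24 hr at 37 C, ONE-Glo was added and light output read.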

[7] = target: Cytochrome P450 2D6 (Homo sapiens) (UniProt P10635); test: Cytochrome P450 Family 2 Subfamily D Member 6 (CYP2D6) small molecule antagonists: luciferase reporter qHTS assay (AID 1671196); note: series mostly up to about 120 µM; nearly all actives have a fitted effect of over 50% in size
Sequence of Cytochrome P450 2D6 (Homo sapiens) (P10635 whole entry, looked up): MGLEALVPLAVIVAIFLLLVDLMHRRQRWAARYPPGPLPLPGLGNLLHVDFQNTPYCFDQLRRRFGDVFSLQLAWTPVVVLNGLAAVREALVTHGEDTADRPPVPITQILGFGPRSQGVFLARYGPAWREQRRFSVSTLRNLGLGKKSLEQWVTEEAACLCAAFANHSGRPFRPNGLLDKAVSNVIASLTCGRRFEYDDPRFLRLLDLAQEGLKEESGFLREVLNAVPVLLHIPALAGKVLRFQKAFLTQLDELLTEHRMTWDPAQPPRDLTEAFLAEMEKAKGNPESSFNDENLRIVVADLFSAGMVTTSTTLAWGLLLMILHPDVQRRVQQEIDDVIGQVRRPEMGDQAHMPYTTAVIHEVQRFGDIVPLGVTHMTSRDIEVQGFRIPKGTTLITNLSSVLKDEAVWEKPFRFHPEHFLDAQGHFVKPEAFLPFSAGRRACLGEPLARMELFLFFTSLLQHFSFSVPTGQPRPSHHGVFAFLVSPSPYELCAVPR
How it was run: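 Quantitative HTS of Tox21 chemicals against CYP2D6 using a luminescent proluciferin substrate. After NADPH addition, 1 h room-temperature reaction; luminescence recorded 20 min post detection reagent.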

[8] = target: Cytochrome P450 2C9 (Homo sapiens) (UniProt P11712); test: Cytochrome P450 Family 2 Subfamily C Member 9 (CYP2C9) small molecule antagonists: luciferase reporter qHTS assay (AID 1671198); note: nearly all actives have a fitted effect of over 50% in size; note: potency is the fitted concentration of half-maximal effect; for activity change, negative = inhibition: series mostly up to about 120 µM
Sequence of Cytochrome P450 2C9 (Homo sapiens) (P11712 whole entry, looked up): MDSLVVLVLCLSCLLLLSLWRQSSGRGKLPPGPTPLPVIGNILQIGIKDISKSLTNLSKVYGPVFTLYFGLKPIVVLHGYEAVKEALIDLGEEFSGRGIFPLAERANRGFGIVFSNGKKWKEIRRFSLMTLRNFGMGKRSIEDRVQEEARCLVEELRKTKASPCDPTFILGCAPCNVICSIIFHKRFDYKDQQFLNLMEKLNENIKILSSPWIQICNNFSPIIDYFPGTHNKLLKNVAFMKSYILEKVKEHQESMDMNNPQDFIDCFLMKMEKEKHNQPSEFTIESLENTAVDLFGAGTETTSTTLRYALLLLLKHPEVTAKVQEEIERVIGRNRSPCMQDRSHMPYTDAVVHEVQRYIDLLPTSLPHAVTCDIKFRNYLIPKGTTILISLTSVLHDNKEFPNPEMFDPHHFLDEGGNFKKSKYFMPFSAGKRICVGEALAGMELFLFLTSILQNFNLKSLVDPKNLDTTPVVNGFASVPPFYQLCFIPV
How it was run: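 Enzyme-substrate mix preincubated with compound 10 min at room temperature; reaction started with NADPH regeneration solution, 1 h 37C. Luminescent luciferin product read after 20 min detection reagent.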

[9] = target: Cytochrome P450 1A2 (Homo sapiens) (UniProt P05177); test: Cytochrome P450 Family 1 Subfamily A Member 2 (CYP1A2) small molecule antagonists: luciferase reporter qHTS assay (AID 1671199); note: nearly all actives have a fitted effect of over 50% in size; note: potency is the fitted concentration of half-maximal effect; for activity change, negative = inhibition: series mostly up to about 120 µM
Sequence of Cytochrome P450 1A2 (Homo sapiens) (P05177 whole entry, looked up): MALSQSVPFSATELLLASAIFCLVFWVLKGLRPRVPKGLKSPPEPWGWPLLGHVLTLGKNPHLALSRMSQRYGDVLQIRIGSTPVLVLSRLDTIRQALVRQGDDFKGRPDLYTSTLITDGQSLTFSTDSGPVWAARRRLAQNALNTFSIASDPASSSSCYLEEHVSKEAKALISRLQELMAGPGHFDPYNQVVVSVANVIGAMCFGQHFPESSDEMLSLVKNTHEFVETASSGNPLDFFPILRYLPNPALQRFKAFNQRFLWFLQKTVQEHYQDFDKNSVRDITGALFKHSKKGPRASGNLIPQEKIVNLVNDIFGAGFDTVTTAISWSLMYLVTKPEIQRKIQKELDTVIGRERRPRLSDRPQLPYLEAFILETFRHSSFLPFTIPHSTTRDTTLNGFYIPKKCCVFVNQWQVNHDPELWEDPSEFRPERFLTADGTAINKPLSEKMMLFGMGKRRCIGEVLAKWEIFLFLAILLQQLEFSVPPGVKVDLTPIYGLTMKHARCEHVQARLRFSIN
How it was run: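 Quantitative high-throughput format using the P450-Glo CYP1A2 system. Reaction initiated by NADPH regeneration solution, 1 h at room temperature, then stopped with detection reagent; luminescence measured 20 min later.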

[10] = target: Voltage-gated inwardly rectifying potassium channel KCNH2 (Homo sapiens) (UniProt Q12809); test: Human Ether-a-go-go-Related Gene (hERG) channel small molecule antagonists: fluorescence cell-based qHTS assay (AID 1671200)
Sequence of Voltage-gated inwardly rectifying potassium channel KCNH2 (Homo sapiens) (Q12809 whole entry, looked up): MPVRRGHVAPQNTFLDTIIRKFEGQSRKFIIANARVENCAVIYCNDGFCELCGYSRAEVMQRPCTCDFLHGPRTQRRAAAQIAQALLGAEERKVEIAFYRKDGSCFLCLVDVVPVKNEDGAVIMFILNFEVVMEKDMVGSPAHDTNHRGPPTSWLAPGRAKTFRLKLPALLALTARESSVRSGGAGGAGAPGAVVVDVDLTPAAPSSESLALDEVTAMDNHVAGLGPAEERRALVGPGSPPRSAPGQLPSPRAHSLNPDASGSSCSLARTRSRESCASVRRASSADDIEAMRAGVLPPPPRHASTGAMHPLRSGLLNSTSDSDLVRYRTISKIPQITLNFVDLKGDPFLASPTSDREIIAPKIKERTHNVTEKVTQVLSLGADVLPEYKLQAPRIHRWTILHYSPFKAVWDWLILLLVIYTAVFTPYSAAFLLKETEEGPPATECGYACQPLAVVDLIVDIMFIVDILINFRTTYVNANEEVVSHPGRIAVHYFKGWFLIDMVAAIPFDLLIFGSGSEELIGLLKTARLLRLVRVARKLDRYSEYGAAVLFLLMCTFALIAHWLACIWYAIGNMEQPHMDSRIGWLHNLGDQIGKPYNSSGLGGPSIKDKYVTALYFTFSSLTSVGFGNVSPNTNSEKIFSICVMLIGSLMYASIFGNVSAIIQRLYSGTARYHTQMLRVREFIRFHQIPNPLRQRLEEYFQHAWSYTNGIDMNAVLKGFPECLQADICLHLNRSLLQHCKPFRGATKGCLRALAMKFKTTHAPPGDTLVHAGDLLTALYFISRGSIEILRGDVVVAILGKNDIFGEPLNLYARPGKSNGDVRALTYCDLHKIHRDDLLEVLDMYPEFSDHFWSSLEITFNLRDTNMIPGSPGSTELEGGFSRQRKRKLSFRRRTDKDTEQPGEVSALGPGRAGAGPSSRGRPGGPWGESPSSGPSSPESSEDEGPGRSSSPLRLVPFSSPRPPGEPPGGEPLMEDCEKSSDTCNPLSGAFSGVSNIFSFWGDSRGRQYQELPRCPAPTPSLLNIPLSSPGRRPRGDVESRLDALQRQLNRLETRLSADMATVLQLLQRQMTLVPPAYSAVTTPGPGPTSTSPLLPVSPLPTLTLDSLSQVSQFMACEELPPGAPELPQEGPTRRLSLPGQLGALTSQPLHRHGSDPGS
How it was run: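 Thallium flux as potassium surrogate: FluxOR II dye loaded 1 h at room temperature into hERG-expressing U2OS cells, then stimulus buffer added after 10 min. Kinetic 480 nm excitation/540 nm emission read, 2 min.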

[11] = target: Cytochrome P450 3A4 (Homo sapiens) (UniProt P08684); test: Cytochrome P450 Family 3 Subfamily A Member 4 (CYP3A4) small molecule antagonists: luciferase reporter qHTS assay (AID 1671201); note: nearly all actives have a fitted effect of over 50% in size; note: potency is the fitted concentration of half-maximal effect; for activity change, negative = inhibition: series mostly up to about 120 µM
Sequence of Cytochrome P450 3A4 (Homo sapiens) (P08684 whole entry, looked up): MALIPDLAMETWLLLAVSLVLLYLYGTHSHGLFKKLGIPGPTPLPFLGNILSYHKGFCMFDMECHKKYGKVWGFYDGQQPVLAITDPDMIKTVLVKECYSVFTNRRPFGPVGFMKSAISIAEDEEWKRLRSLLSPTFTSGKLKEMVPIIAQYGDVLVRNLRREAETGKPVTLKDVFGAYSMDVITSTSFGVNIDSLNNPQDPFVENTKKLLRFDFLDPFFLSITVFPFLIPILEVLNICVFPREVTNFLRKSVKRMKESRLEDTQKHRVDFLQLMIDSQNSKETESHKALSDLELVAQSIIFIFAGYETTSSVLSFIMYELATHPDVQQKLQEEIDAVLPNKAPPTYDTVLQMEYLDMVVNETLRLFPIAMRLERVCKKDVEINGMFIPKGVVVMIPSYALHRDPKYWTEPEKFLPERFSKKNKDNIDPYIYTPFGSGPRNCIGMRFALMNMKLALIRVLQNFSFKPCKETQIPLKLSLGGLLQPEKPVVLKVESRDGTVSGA
How it was run: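 Recombinant human CYP3A4 converts a proluciferin substrate to luciferin over 1 h at room temperature after NADPH regeneration solution is added (compound preincubated 10 min); detection reagent stops reaction, luminescence read 20 min later as relative units.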

[12] = target: Cytochrome P450 2C19 (Homo sapiens) (UniProt P33261); test: Cytochrome P450 Family 2 Subfamily C Member 19 (CYP2C19) small molecule antagonists: luciferase reporter qHTS assay (AID 1671197); note: nearly all actives have a fitted effect of over 65% in size; note: potency is the fitted concentration of half-maximal effect; for activity change, negative = inhibition: series mostly up to about 120 µM
Sequence of Cytochrome P450 2C19 (Homo sapiens) (P33261 whole entry, looked up): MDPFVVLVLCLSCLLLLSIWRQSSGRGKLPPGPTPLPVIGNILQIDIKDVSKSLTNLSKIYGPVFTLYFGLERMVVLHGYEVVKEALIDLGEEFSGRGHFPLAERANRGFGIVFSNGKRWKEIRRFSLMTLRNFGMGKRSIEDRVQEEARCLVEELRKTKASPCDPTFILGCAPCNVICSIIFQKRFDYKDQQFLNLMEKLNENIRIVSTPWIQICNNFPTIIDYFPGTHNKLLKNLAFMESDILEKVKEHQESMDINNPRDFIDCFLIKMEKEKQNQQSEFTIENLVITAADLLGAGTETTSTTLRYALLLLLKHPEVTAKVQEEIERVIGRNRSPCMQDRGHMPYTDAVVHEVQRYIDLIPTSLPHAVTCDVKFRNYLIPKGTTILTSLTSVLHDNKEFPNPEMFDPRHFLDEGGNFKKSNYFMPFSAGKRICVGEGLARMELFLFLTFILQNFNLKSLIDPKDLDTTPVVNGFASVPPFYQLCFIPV
How it was run: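 Relative luminescence units recorded 20 min after the detection reagent stopped a 1 h, 37C CYP2C19 reaction on proluciferin substrate, which was started by NADPH regeneration following 10 min room-temperature compound preincubation; ketoconazole positive control.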

[13] = target: Nuclear receptor subfamily 1 group I member 2 (Rattus norvegicus) (UniProt Q9R1A7); test: Rat pregnane X receptor (rPXR) activation by small molecules, qHTS assay (AID 1346983); conditions: rPXR luciferase reporter cells, One-Glo luminescence, 24 h; stronger effect = higher value; note: nearly all actives have a fitted effect of over 20% in size
Sequence of Nuclear receptor subfamily 1 group I member 2 (Rattus norvegicus) (Q9R1A7 whole entry, looked up): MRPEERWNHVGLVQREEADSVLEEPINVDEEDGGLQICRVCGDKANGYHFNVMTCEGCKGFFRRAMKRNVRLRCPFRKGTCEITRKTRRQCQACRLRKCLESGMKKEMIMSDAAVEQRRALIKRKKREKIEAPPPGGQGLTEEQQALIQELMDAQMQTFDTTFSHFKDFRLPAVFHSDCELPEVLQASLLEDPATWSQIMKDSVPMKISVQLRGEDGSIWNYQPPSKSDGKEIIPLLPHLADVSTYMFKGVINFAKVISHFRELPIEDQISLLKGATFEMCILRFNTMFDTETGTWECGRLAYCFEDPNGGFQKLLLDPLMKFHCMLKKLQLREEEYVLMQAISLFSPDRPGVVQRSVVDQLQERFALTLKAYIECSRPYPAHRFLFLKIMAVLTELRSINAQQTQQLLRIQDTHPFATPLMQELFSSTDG
How it was run: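 Luminescent readout (One-Glo luciferase, 30 min room temperature) followed 24 hr compound treatment at 37 C of rPXR cells plated 2,000 per well and preincubated 5hr; qHTS format with compounds delivered in DMSO.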

[14] = target: Nuclear receptor subfamily 1 group I member 2 (Homo sapiens) (UniProt O75469); test: CYP3A4 induction through human pregnane X receptor (PXR) by small molecules, qHTS assay (AID 1346984); note: nearly all actives have a fitted effect of over 40% in size
How it was run: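 Human PXR activation is tracked via CYP3A4 promoter-luciferase in DPX-2 (HepG2) cells. Compounds treat cells for 24hr at 37C, and luminescence is read after One-Glo.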
% is set by controls: 0 for no effect and ±100 for the full control effect.

CC/C(C)=N/O
inactive: Potency [1] | Potency [2] | Potency [3] | Potency [4] | Potency [5] | Potency [6] | Potency [7] | Potency [8] | Potency [9] | Potency [10] | Potency [11]

Cc1ccc(C(C)C)cc1
inactive: Potency [1] | Potency [2] | Potency [3] | Potency [4] | Potency [5] | Potency [6] | Potency [7] | Potency [12] | Potency [8] | Potency [9] | Potency [10] | Potency [11]

CCCCCCCCCCCCCC(=O)O
inactive and 71 µM (active): Potency [9]
inactive: Potency [1] | Potency [2] | Potency [3] | Potency [4] | Potency [5] | Potency [6] | Potency [7] | Potency [12] | Potency [8] | Potency [10] | Potency [11]

Cc1cc(CC(=O)O)n(C)c1C(=O)c1ccc(Cl)cc1
inactive: Potency [1] | Potency [2] | Potency [3] | Potency [4] | Potency [5] | max activation [13] -4.94% and -11.5% | Potency [7] | Potency [8] | Potency [9] | Potency [10] | Potency [11]

O=C1C(N(CO)C(=O)NCO)N(CO)C(=O)N1CO (stereo not drawn)
inactive: Potency [1] | Potency [2] | Potency [3] | Potency [4] | Potency [5] | Potency [6] | Potency [7] | Potency [12] | Potency [8] | Potency [9] | Potency [10] | Potency [11]

OCC(O)CS (stereo not drawn)
inactive: Potency [1] | Potency [2] | Potency [3] | Potency [4] | Potency [5] | Potency [6] | max activation [13] -1.93% | Potency [14] | Potency [7] | Potency [12] | Potency [8] | Potency [9] | Potency [10] | Potency [11]

CCCCCCCCO
inactive: Potency [1] | Potency [2] | Potency [3] | Potency [4] | Potency [5] | Potency [6] | Potency [7] | Potency [12] | Potency [8] | Potency [10] | Potency [11]

CS(=O)(=O)c1ccc(Cl)cc1
inactive: Potency [1] | Potency [2] | Potency [3] | Potency [4] | Potency [5] | Potency [6] | Potency [7] | Potency [12] | Potency [8] | Potency [10] | Potency [11]

O=[N+]([O-])c1ccccc1C(F)(F)F
6.95 µM (active) and inactive: Potency [12]
inactive: Potency [1] | Potency [2] | Potency [3] | Potency [4] | Potency [5] | Potency [6] | Potency [7] | Potency [8] | Potency [9] | Potency [10] | Potency [11]

CCCOCC(C)O (stereo not drawn)
inactive: Potency [1] | Potency [2] | Potency [3] | Potency [4] | Potency [5] | Potency [6] | Potency [7] | Potency [12] | Potency [8] | Potency [10] | Potency [11]

NCCNCCNCCN
inactive: Potency [1] | Potency [2] | Potency [3] | Potency [4] | Potency [5] | max activation [13] -2.83% | Potency [10]

COC(=O)/C=C\C(=O)OC
inactive: Potency [1] | Potency [2] | Potency [3] | Potency [4] | Potency [5] | Potency [6] | Potency [7] | Potency [12] | Potency [8] | Potency [9] | Potency [10] | Potency [11]

CC(C)=CCC/C(C)=C/C=O
inactive and 79.6 µM (active): Potency [8]
inactive: Potency [1] | Potency [2] | Potency [3] | Potency [4] | Potency [5] | Potency [6] | Potency [7] | Potency [12] | Potency [10]
inactive and 35.6 µM (active): Potency [11]

COc1c(Cl)ccc(Cl)c1C(=O)O
active: Potency [8] 39.9 µM
inactive: Potency [1] | Potency [2] | Potency [3] | Potency [4] | Potency [5] | Potency [6] | Potency [7] | Potency [12] | Potency [9] | Potency [10] | Potency [11]

Cc1ccccc1C=O
inactive: Potency [1] | Potency [2] | Potency [3] | Potency [4] | Potency [5] | Potency [6] | Potency [7] | Potency [8] | Potency [9] | Potency [10] | Potency [11]

CCCCCCCCCCCC(=O)N(C)CC(=O)O
inactive: Potency [1] | Potency [2] | Potency [3] | Potency [4] | Potency [5] | activity change, negative = inhibition [7] -25.2% [at 10.5 µM] | activity change, negative = inhibition [12] 17.6% [at 10.5 µM] | activity change, negative = inhibition [8] -4.94% [at 10.5 µM] | Potency [10] | Potency [11]
active: Potency [8] 38.7 µM

Nc1cccc(N)n1
inactive: Potency [1] | Potency [2] | Potency [3] | Potency [4] | Potency [5] | Potency [6] | Potency [10] | Potency [11]
active: Potency [12] 39.9 µM

CC1(C)[C@@H](O[C@H]2O[C@H](C(=O)O)[C@@H](O)[C@H](O)[C@H]2O[C@@H]2O[C@H](C(=O)O)[C@@H](O)[C@H](O)[C@H]2O)CC[C@]2(C)[C@H]3C(=O)C=C4[C@@H]5C[C@@](C)(C(=O)O)CC[C@]5(C)CC[C@@]4(C)[C@]3(C)CC[C@@H]12
inactive: Potency [1] | Potency [2] | Potency [3] | Potency [4] | Potency [5] | Potency [6] | max activation [13] -0.648% | Potency [14] | Potency [7] | Potency [8] | Potency [10] | Potency [11]

CC(=O)OC/C=C(\C)CCC=C(C)C
inactive and 39.9 µM (active): Potency [12] | Potency [8]
inactive: Potency [1] | Potency [2] | Potency [3] | Potency [5] | Potency [6] | Potency [7] | Potency [9] | Potency [10]
inactive and 31.7 µM (active): Potency [11]
